# Results reported in the supplement of paper PMC8728848.
# This excerpt belongs to a sample that is enriched for the strongest signals.
# B1: PX9961J-bvu-499-24-499 (Bacteroides vulgatus) (protein)
# chain: LNTDPSTAVPSDDAIKNIDDAQVALNGIYRLASAHSYYGDNYLYYADCRGEDVQARINKGAGRRVSPYYFFDVTADDNFNITLVWNQPYKVIHQANSLIEKLDAGNAGNARPEEVARIKSEALAMRGLALFDLTRLFGMPYTLDNGASLGVPIEIQTTLEDHAPERNTVAQCYEQVLKDLNDALGGLTKEKHDAYMNYWSVKALLSRVYLYMNDNENALKCAEEVINDNGGIYRLFTHDEYPSVWGKDFNSESLFEFYFTMSEPSGGSGGEGAPMVYADNVKDWNNLILTKAYLDLLNEDPEDVRHVFPHLPENAVADTLPVAAKGQPKYLIKYPGKSGSVTDAVSTVNPQDNDLCILRLSEVYLNAAEAAFKIGNTEKALTYLNAIVTRANPAKSVTSADLSLERILKERRKELVGEGHAFFDYMRNGKSVDRSGGWHLTMPEDARVIAPSDPRVALPIPQTEIDANPNIVQNPR
# Assays:
# Assay in all cases: glycan array binding signal (z-score within array); higher = stronger binding
# Conditions in all cases: glycan notation: IUPAC condensed, linker removed
# [1] = target: Fuc(a1-2)Gal(b1-3)GlcNAc(b1-3)[Neu5Ac(a2-6)Gal(b1-4)GlcNAc(b1-6)]Gal(b1-4)Glc
# In short: (§1)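 The binding signal is a Z-score computed within each array and averaged over linkers. Arrays of the same protein sequence at different concentrations or buffers were also averaged together. Data originate from 3228 arrays in the Consortium for Functional Glycomics database, kept only where the protein sequence was available.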
# [2] = target: Fuc(a1-3)[Gal(b1-4)]GlcNAc(b1-6)GalNAc
# In short: as §1
# Gal(a1-2)Gal = target: Gal(a1-2)Gal
# In short: as §1
# [3] = target: Gal(a1-3)Gal(b1-3)GlcNAc(b1-6)GalNAc
# In short: as §1
# [4] = target: Gal(a1-3)Gal(b1-3)[Fuc(a1-4)]GlcNAc(b1-2)Man(a1-3)[Gal(a1-3)Gal(b1-3)[Fuc(a1-4)]GlcNAc(b1-2)Man(a1-6)]Man(b1-4)GlcNAc(b1-4)GlcNAc
# In short: as §1
# [5] = target: Gal(a1-3)[Gal(a1-4)]Gal(b1-4)GlcNAc
# In short: as §1
# Gal(a1-4)Gal(b1-4)Glc = target: Gal(a1-4)Gal(b1-4)Glc
# In short: as §1
# [6] = target: Gal(b1-3)GlcNAc(b1-2)Man(a1-3)[GlcNAc(b1-4)][Gal(b1-3)GlcNAc(b1-2)Man(a1-6)]Man(b1-4)GlcNAc(b1-4)GlcNAc
# In short: as §1
# Gal(b1-3)GlcNAc6S = target: Gal(b1-3)GlcNAc6S
# In short: as §1
# [7] = target: Gal(b1-4)GlcNAc(b1-3)Gal(b1-4)GlcNAc(b1-2)[Gal(b1-4)GlcNAc(b1-3)Gal(b1-4)GlcNAc(b1-6)]Man(a1-6)[Gal(b1-4)GlcNAc(b1-3)Gal(b1-4)GlcNAc(b1-2)Man(a1-3)]Man(b1-4)GlcNAc(b1-4)[Fuc(a1-6)]GlcNAc
# In short: as §1
# [8] = target: Gal(b1-4)GlcNAc(b1-3)Gal(b1-4)GlcNAc(b1-3)Gal(b1-4)GlcNAc(b1-2)[Gal(b1-4)GlcNAc(b1-3)Gal(b1-4)GlcNAc(b1-3)Gal(b1-4)GlcNAc(b1-6)]Man(a1-6)[Gal(b1-4)GlcNAc(b1-3)Gal(b1-4)GlcNAc(b1-3)Gal(b1-4)GlcNAc(b1-2)Man(a1-3)]Man(b1-4)GlcNAc(b1-4)[Fuc(a1-6)]GlcNAc
# In short: as §1
# [9] = target: Gal(b1-4)GlcNAc(b1-3)Gal(b1-4)GlcNAc(b1-3)Gal(b1-4)GlcNAc(b1-3)Gal(b1-4)GlcNAc(b1-3)Gal(b1-4)GlcNAc(b1-2)Man(a1-3)[Gal(b1-4)GlcNAc(b1-3)Gal(b1-4)GlcNAc(b1-3)Gal(b1-4)GlcNAc(b1-3)Gal(b1-4)GlcNAc(b1-3)Gal(b1-4)GlcNAc(b1-2)Man(a1-6)]Man(b1-4)GlcNAc(b1-4)GlcNAc
# In short: as §1
# [10] = target: Gal(b1-4)GlcNAc(b1-3)Gal(b1-4)GlcNAc(b1-3)Gal(b1-4)GlcNAc(b1-3)Gal(b1-4)GlcNAc(b1-3)Gal(b1-4)GlcNAc(b1-2)Man(a1-3)[Gal(b1-4)GlcNAc(b1-3)Gal(b1-4)GlcNAc(b1-3)Gal(b1-4)GlcNAc(b1-3)Gal(b1-4)GlcNAc(b1-3)Gal(b1-4)GlcNAc(b1-2)Man(a1-6)]Man(b1-4)GlcNAc(b1-4)[Fuc(a1-6)]GlcNAc
# In short: as §1
# [11] = target: Gal(b1-4)GlcNAc(b1-3)Gal(b1-4)GlcNAc(b1-3)Gal(b1-4)GlcNAc(b1-3)Gal(b1-4)GlcNAc(b1-3)Gal(b1-4)GlcNAc(b1-3)Gal(b1-4)GlcNAc(b1-2)Man(a1-3)[Gal(b1-4)GlcNAc(b1-3)Gal(b1-4)GlcNAc(b1-3)Gal(b1-4)GlcNAc(b1-3)Gal(b1-4)GlcNAc(b1-3)Gal(b1-4)GlcNAc(b1-3)Gal(b1-4)GlcNAc(b1-2)Man(a1-6)]Man(b1-4)GlcNAc(b1-4)GlcNAc
# In short: as §1
# [12] = target: Gal(b1-4)GlcNAc(b1-3)[Gal(b1-4)GlcNAc(b1-6)]Gal(b1-4)GlcNAc
# In short: as §1
# Gal(b1-4)GlcNAc6P = target: Gal(b1-4)GlcNAc6P
# In short: as §1
# Gal6P(b1-4)GlcNAc = target: Gal6P(b1-4)GlcNAc
# In short: as §1
# GalNAc(a1-3)Gal = target: GalNAc(a1-3)Gal
# In short: as §1
# GalNAc(b1-3)GlcNAc = target: GalNAc(b1-3)GlcNAc
# In short: as §1
# GalNAc6S(b1-4)GlcNAc = target: GalNAc6S(b1-4)GlcNAc
# In short: as §1
# GlcA(b1-6)Gal = target: GlcA(b1-6)Gal
# In short: as §1
# [13] = target: GlcNAc(a1-4)Gal(b1-4)GlcNAc(b1-3)Gal(b1-4)Glc
# In short: as §1
# [14] = target: GlcNAc(b1-2)Man(a1-3)[GlcNAc(b1-4)][GlcNAc(b1-2)Man(a1-6)]Man(b1-4)GlcNAc(b1-4)[Fuc(a1-6)]GlcNAc
# In short: as §1
# GlcNAc(b1-3)Gal = target: GlcNAc(b1-3)Gal
# In short: as §1
# [15] = target: GlcNAc(b1-3)Gal(b1-4)GlcNAc(b1-3)Gal(b1-4)GlcNAc(b1-3)Gal(b1-4)GlcNAc(b1-3)Gal(b1-4)GlcNAc(b1-2)Man(a1-3)[GlcNAc(b1-3)Gal(b1-4)GlcNAc(b1-3)Gal(b1-4)GlcNAc(b1-3)Gal(b1-4)GlcNAc(b1-3)Gal(b1-4)GlcNAc(b1-2)Man(a1-6)]Man(b1-4)GlcNAc(b1-4)[Fuc(a1-6)]GlcNAc
# In short: as §1
# [16] = target: GlcNAc(b1-3)Gal(b1-4)GlcNAc(b1-3)GalNAc
# In short: as §1
# [17] = target: Man(a1-3)[Man(a1-6)]Man(a1-6)[Man(a1-3)]Man(b1-4)GlcNAc(b1-4)GlcNAc
# In short: as §1
# [18] = target: Neu5Ac(a2-3)Gal(b1-3)GlcNAc(b1-3)GalNAc
# In short: as §1
# [19] = target: Neu5Ac(a2-3)Gal(b1-3)[Fuc(a1-4)]GlcNAc(b1-3)Gal(b1-4)[Fuc(a1-3)]GlcNAc
# In short: as §1
# [20] = target: Neu5Ac(a2-3)Gal(b1-3)]Neu5Ac(a2-3)Gal(b1-4)]GlcNAc
# In short: as §1
# [21] = target: Neu5Ac(a2-3)Gal(b1-4)GlcNAc(b1-2)[Neu5Ac(a2-3)Gal(b1-4)GlcNAc(b1-4)]Man(a1-3)[GlcNAc(b1-4)][Neu5Ac(a2-3)Gal(b1-4)GlcNAc(b1-2)[Neu5Ac(a2-3)Gal(b1-4)GlcNAc(b1-6)]Man(a1-6)]Man(b1-4)GlcNAc(b1-4)GlcNAc
# In short: as §1
# [22] = target: Neu5Ac(a2-3)Gal(b1-4)[Fuc(a1-3)]GlcNAc(b1-6)[Gal(b1-3)]GalNAc
# In short: as §1
# [23] = target: Neu5Ac(a2-3)[GalNAc(b1-4)]Gal(b1-4)GlcNAc(b1-3)GalNAc
# In short: as §1
# [24] = target: Neu5Ac(a2-6)Gal(b1-4)GlcNAc(b1-2)Man(a1-3)Man(b1-4)GlcNAc(b1-4)GlcNAc
# In short: as §1
# [25] = target: Neu5Ac(a2-6)Gal(b1-4)GlcNAc(b1-3)[Neu5Ac(a2-6)Gal(b1-4)GlcNAc(b1-6)]GalNAc
# In short: as §1
# [26] = target: Neu5Ac(a2-8)Neu5Gc(a2-3)Gal(b1-4)GlcNAc
# In short: as §1
# [27] = target: Neu5Ac9Ac(a2-3)Gal(b1-4)GlcNAc
# In short: as §1
binder,measurement,setting,value
B1,glycan array binding signal (z-score),[1],-0.281
same,glycan array binding signal (z-score),[2],-0.674
same,glycan array binding signal (z-score),Gal(a1-2)Gal,-0.036
same,glycan array binding signal (z-score),[3],1.19
same,glycan array binding signal (z-score),[4],2.95
same,glycan array binding signal (z-score),[5],3.12
same,glycan array binding signal (z-score),Gal(a1-4)Gal(b1-4)Glc,-0.223
same,glycan array binding signal (z-score),[6],2.45
same,glycan array binding signal (z-score),Gal(b1-3)GlcNAc6S,-0.142
same,glycan array binding signal (z-score),[7],3.83
same,glycan array binding signal (z-score),[8],0.849
same,glycan array binding signal (z-score),[9],4.09
same,glycan array binding signal (z-score),[10],2.67
same,glycan array binding signal (z-score),[11],0.326
same,glycan array binding signal (z-score),[12],-0.048
same,glycan array binding signal (z-score),Gal(b1-4)GlcNAc6P,0.028
same,glycan array binding signal (z-score),Gal6P(b1-4)GlcNAc,-0.613
same,glycan array binding signal (z-score),GalNAc(a1-3)Gal,2.34
same,glycan array binding signal (z-score),GalNAc(b1-3)GlcNAc,0.212
same,glycan array binding signal (z-score),GalNAc6S(b1-4)GlcNAc,2.75
same,glycan array binding signal (z-score),GlcA(b1-6)Gal,0.034
same,glycan array binding signal (z-score),[13],0.01
same,glycan array binding signal (z-score),[14],-0.709
same,glycan array binding signal (z-score),GlcNAc(b1-3)Gal,-0.109
same,glycan array binding signal (z-score),[15],2.84
same,glycan array binding signal (z-score),[16],0.1
same,glycan array binding signal (z-score),[17],-0.181
same,glycan array binding signal (z-score),[18],0.006
same,glycan array binding signal (z-score),[19],-0.506
same,glycan array binding signal (z-score),[20],0.358
same,glycan array binding signal (z-score),[21],-0.208
same,glycan array binding signal (z-score),[22],-0.279
same,glycan array binding signal (z-score),[23],-0.342
same,glycan array binding signal (z-score),[24],0.368
same,glycan array binding signal (z-score),[25],-0.732
same,glycan array binding signal (z-score),[26],19
same,glycan array binding signal (z-score),[27],-0.319
